PubChem BioAssay (Tox21)
“And” between values parts separate entries of the source, which are not always exact repeats. Equal values may be shown once. Results filed as inconclusive are left out. A call without a number means that no potency is given here. More than one record can exist for a structure, and the calls need not agree. The source made the active and inactive calls. The call rests on the fitted dose curve; in most records, active means well fitted curve in the direction sought with a large enough effect in the repeat runs; inconclusive means weak or mixed curves; inactive means no such curve, though single readings can be large; an effect the other way counts as inactive or inconclusive.

Assays:
[1] = qHTS RealTime-Glo MT Cell Viability Assay in HEK293 cells - 0 hour (AID 1224880); further: top concentration of the series differs between compounds; nearly all actives have a fitted effect of over 45% in size
How it was run: (§1)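 HEK293 cells mixed with RealTime-Glo reagents (NanoLuc plus cell-permeant prosubstrate) at 600 cells/well, preincubated 5 h at 37 C/5% CO2, then given 23 nL compound in DMSO. Nonlytic luminescence from viable cells was read at 0, 8, 16, 24, 32 and 40 h.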

[2] = A CellTox Green Cytotoxicity Assay to monitor cytotoxicity in HEK293 cells - 32 hour (AID 1224881); further: nearly all actives have a fitted effect of over 40% in size; further: potency means the concentration at half of the fitted maximal effect
How it was run: (§2)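 HEK293 cells premixed with CellTox Green dye were seeded at 600 cells/well and left 5 h at 37 C/5% CO2 before pin transfer of 23 nL compound in DMSO. Fluorescence from dye bound to dead-cell DNA was read during 40 h treatment.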

[3] = A CellTox Green Cytotoxicity Assay to monitor cytotoxicity in HepG2 cells - 0 hour (AID 1224882); further: nearly all actives have a fitted effect of over 35% in size; further: potency means the concentration at half of the fitted maximal effect
How it was run: (§3)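 HepG2 cells were seeded together with the CellTox Green dye at 600 cells/well, left 5 h at 37 C/5% CO2, then given compounds in DMSO. Fluorescence from dye bound to dead-cell DNA was read repeatedly over 40 h of treatment at 37 C.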

[4] = A CellTox Green Cytotoxicity Assay to monitor cytotoxicity in HepG2 cells - 32 hour (AID 1224883); further: nearly all actives have a fitted effect of over 50% in size; further: potency means the concentration at half of the fitted maximal effect
How it was run: as §3

[5] = qHTS RealTime-Glo MT Cell Viability Assay in HepG2 cells - 16 hour (AID 1224885); further: nearly all actives have a fitted effect of over 50% in size; further: potency means the concentration at half of the fitted maximal effect
How it was run: (§4)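 HepG2 cells were seeded at 600 cells/well together with NanoLuc luciferase and a cell-permeant prosubstrate, preincubated 5 h at 37 C/5% CO2, then pin-dosed with compounds in DMSO. Nonlytic luminescence from viable cells was read at each time point.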

[6] = qHTS RealTime-Glo MT Cell Viability Assay in HEK293 cells - 24 hour (AID 1224886); further: nearly all actives have a fitted effect of over 50% in size; further: potency means the concentration at half of the fitted maximal effect
How it was run: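 HEK293 cells were seeded at 600 cells/well together with NanoLuc luciferase and cell-permeant prosubstrate, preincubated 5 h at 37 C/5% CO2, then given compound in DMSO by pintool. Luminescence from viable-cell prosubstrate reduction was read repeatedly over 40 h.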

[7] = qHTS RealTime-Glo MT Cell Viability Assay in HEK293 cells - 8 hour (AID 1224887); further: nearly all actives have a fitted effect of over 50% in size; further: potency means the concentration at half of the fitted maximal effect
How it was run: as §1

[8] = A CellTox Green Cytotoxicity Assay to monitor cytotoxicity in HEK293 cells - 16 hour (AID 1224888); further: nearly all actives have a fitted effect of over 35% in size
How it was run: as §2

[9] = qHTS RealTime-Glo MT Cell Viability Assay in HepG2 cells - 0 hour (AID 1224889); further: nearly all actives have a fitted effect of over 50% in size
How it was run: as §4

[10] = A CellTox Green Cytotoxicity Assay to monitor cytotoxicity in HEK293 cells - 8 hour (AID 1224884); further: nearly all actives have a fitted effect of over 35% in size
How it was run: as §2

O=C1C=CC(=O)C=C1
Potency [1]: inactive | Potency [2]: inactive | Potency [3]: inactive | Potency [4]: inactive | Potency [5]: inactive | Potency [6]: inactive | Potency [7]: inactive | Potency [8]: inactive | Potency [9]: inactive

C=C(C)C(=O)OCC1CO1 (stereo not given)
Potency [1]: inactive | Potency [2]: inactive | Potency [3]: inactive | Potency [4]: inactive | Potency [10]: inactive | Potency [5]: inactive | Potency [7]: inactive | Potency [8]: inactive | Potency [9]: inactive

Nc1ccc(Cl)c(Cl)c1
Potency [1]: inactive | Potency [2]: inactive | Potency [3]: inactive | Potency [4]: inactive | Potency [10]: inactive | Potency [5]: inactive | Potency [6]: inactive | Potency [7]: inactive | Potency [8]: inactive | Potency [9]: inactive

CCC(C)c1ccc(O)cc1 (stereo not given)
Potency [1]: inactive | Potency [2]: 43.6 µM (active) | Potency [3]: inactive | Potency [4]: 43.6 µM (active) | Potency [5]: inactive | Potency [6]: inactive | Potency [7]: inactive | Potency [9]: inactive

Cc1cc(Cl)ccc1OCCCC(=O)O
Potency [1]: inactive | Potency [2]: inactive | Potency [3]: inactive | Potency [4]: inactive | Potency [10]: inactive | Potency [5]: inactive | Potency [6]: inactive | Potency [7]: inactive | Potency [8]: inactive | Potency [9]: inactive

CCN(CC)C(=O)SCc1ccc(Cl)cc1
Potency [1]: inactive | Potency [2]: inactive | Potency [3]: inactive | Potency [4]: inactive | Potency [10]: inactive | Potency [5]: inactive | Potency [7]: inactive | Potency [8]: inactive | Potency [9]: inactive

Nc1ccncc1
Potency [1]: inactive | Potency [2]: inactive | Potency [3]: inactive | Potency [4]: inactive | Potency [10]: inactive | Potency [5]: inactive | Potency [6]: inactive | Potency [7]: inactive | Potency [8]: inactive | Potency [9]: inactive

CN(C)c1ccc(C(=O)c2ccc(N(C)C)cc2)cc1
Potency [1]: inactive | Potency [2]: inactive | Potency [3]: inactive | Potency [4]: 12.2 µM (active) | Potency [10]: inactive | Potency [5]: inactive | Potency [7]: inactive | Potency [8]: inactive | Potency [9]: inactive

COc1ccc(C=O)cc1
Potency [1]: inactive | Potency [2]: inactive | Potency [3]: inactive | Potency [4]: inactive | Potency [10]: inactive | Potency [5]: inactive | Potency [6]: inactive | Potency [7]: inactive | Potency [8]: inactive | Potency [9]: inactive

COC(=O)c1sccc1S(=O)(=O)NC(=O)Nc1nc(C)nc(OC)n1
Potency [1]: inactive | Potency [2]: inactive | Potency [3]: inactive | Potency [4]: inactive | Potency [10]: inactive | Potency [5]: inactive | Potency [6]: inactive | Potency [7]: inactive | Potency [8]: inactive | Potency [9]: inactive

COc1ccc(C(CN(C)C)C2(O)CCCCC2)cc1 (stereo not given)
Potency [1]: inactive | Potency [2]: inactive | Potency [3]: inactive | Potency [4]: inactive | Potency [10]: inactive | Potency [5]: inactive | Potency [6]: inactive | Potency [7]: inactive | Potency [8]: inactive | Potency [9]: inactive

NNC(N)=S
Potency [1]: inactive | Potency [2]: inactive | Potency [3]: inactive | Potency [4]: inactive | Potency [10]: inactive | Potency [5]: inactive | Potency [6]: inactive | Potency [7]: inactive | Potency [8]: inactive | Potency [9]: inactive

CCc1cccc(CC)c1N(COC)C(=O)CCl
Potency [1]: inactive | Potency [2]: inactive | Potency [3]: inactive | Potency [4]: inactive | Potency [10]: inactive | Potency [5]: inactive | Potency [7]: inactive | Potency [8]: inactive | Potency [9]: inactive

CCOP(=S)(OCC)O/N=C(\C#N)c1ccccc1
Potency [1]: inactive | Potency [2]: inactive | Potency [3]: inactive | Potency [4]: inactive | Potency [10]: inactive | Potency [5]: inactive | Potency [7]: inactive | Potency [8]: inactive | Potency [9]: inactive

CCCCN(CCCC)N=O
Potency [1]: inactive | Potency [2]: inactive | Potency [3]: inactive | Potency [4]: inactive | Potency [5]: inactive | Potency [6]: inactive | Potency [7]: inactive | Potency [8]: inactive | Potency [9]: inactive

CC(C)N(C(=O)SCC(Cl)=C(Cl)Cl)C(C)C
Potency [1]: inactive | Potency [2]: inactive | Potency [3]: inactive | Potency [4]: inactive | Potency [10]: inactive | Potency [5]: inactive | Potency [6]: inactive | Potency [7]: inactive | Potency [8]: inactive | Potency [9]: inactive

Oc1cc(Cl)ccc1Oc1ccc(Cl)cc1Cl
Potency [1]: inactive | Potency [2]: 22.4 µM (active) | Potency [3]: 50.1 µM (active) and inactive | Potency [4]: 43 µM (active) and 23.9 µM (active) | Potency [5]: 22.4 µM (active) and 23.9 µM (active) | Potency [6]: 22.4 µM (active) and 23.9 µM (active) | Potency [7]: 35.5 µM (active) and 23.9 µM (active) | Potency [9]: inactive

CC(C)NC(C)C
Potency [1]: inactive | Potency [2]: inactive | Potency [3]: inactive | Potency [4]: inactive | Potency [10]: inactive | Potency [5]: inactive | Potency [6]: inactive | Potency [7]: inactive | Potency [8]: inactive | Potency [9]: inactive

c1cc(OCC2CO2)ccc1Cc1ccc(OCC2CO2)cc1 (stereo not given)
Potency [1]: inactive | Potency [2]: inactive | Potency [3]: inactive | Potency [4]: inactive | Potency [10]: inactive | Potency [5]: inactive | Potency [6]: inactive | Potency [7]: inactive | Potency [8]: inactive | Potency [9]: inactive

NNC(=S)NN
Potency [1]: inactive | Potency [2]: inactive | Potency [3]: inactive | Potency [4]: inactive | Potency [10]: inactive | Potency [5]: inactive | Potency [7]: inactive | Potency [8]: inactive | Potency [9]: inactive

Nc1ccc(-c2ccc(N)c(N)c2)cc1N
Potency [1]: inactive | Potency [2]: inactive | Potency [3]: inactive | Potency [4]: inactive | Potency [10]: inactive | Potency [5]: inactive | Potency [7]: inactive | Potency [8]: inactive | Potency [9]: inactive

N#Cc1cc(Br)c(O)c(Br)c1
Potency [1]: inactive | Potency [2]: inactive | Potency [3]: inactive | Potency [4]: inactive | Potency [10]: inactive | Potency [5]: inactive | Potency [7]: inactive | Potency [8]: inactive | Potency [9]: inactive

CCCCC(CC)COC(=O)c1ccc(C(=O)OCC(CC)CCCC)c(C(=O)OCC(CC)CCCC)c1 (stereo not given)
Potency [1]: inactive | Potency [2]: inactive | Potency [3]: inactive | Potency [4]: inactive | Potency [5]: inactive | Potency [6]: inactive | Potency [7]: inactive | Potency [8]: inactive | Potency [9]: inactive
